High-throughput results (PubChem BioAssay)
An excerpt weighted towards active compounds, which were near 7.3% of everything screened.
Rab9 promoter act: qHTS Assay for Rab9 Promoter Activators. Huh7 Rab9 promoter-luciferase reporter, luminescence, 24 h. Potency, µM (highest dose often 9.22 µM), without a hit: at the highest dose activation, negative = inhibition, actives largely listed as activators. 320,000 compounds, 2.8% hits. AID 485297, 2010; also: % of control where 0% means no effect; nearly all actives have a fitted effect of over 60% in size
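Luciferase signal after 10 min detection reagent at ambient indicates Rab9 promoter upregulation; stably transfected Huh7 cells were treated 24 h with compound in DMSO at 37 °C, 5% CO2.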
ELG1 genotox: qHTS screen for small molecules that induce genotoxicity in human embryonic kidney (HEK293T) cells expressing luciferase-tagged ELG1; HEK293T ELG1-luciferase reporter, luminescence, 16 h; 330,000 compounds, 1.3% hits; AID 504466, 2011; Potency, µM (doses to about 46 µM), inactives show at the highest dose activity change, positive = activation, hits mostly activators; also: % of control where 0% means no effect; nearly all actives have a fitted effect of over 60% in size
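After overnight (16 hr) compound treatment at 37 °C, ELG1-luciferase HEK293T cells were lysed with ONE-Glo; luminescence quantified 30 min later at room temperature.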
NPC1 prom act: qHTS Assay for NPC1 Promoter Activators. Huh7 NPC1 promoter luciferase reporter, 24 h. 320,000 compounds, 2.4% hits. Potency, µM (doses to about 9.22 µM), for inactives: at the highest dose activation, hits mostly activators; also: % of control where 0% means no effect; nearly all actives have a fitted effect of over 60% in size
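Stable NPC1-promoter luciferase Huh7 line; cpd (DMSO) 24 h, 37 °C, 5% CO2; Amplite luciferase reagent 10 min RT; luminescence readout. qHTS format.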
SMN2 splice enh: qHTS Assay for Enhancers of SMN2 Splice Variant Expression; HEK293 SMN2-luciferase splicing reporter, luminescence, 30-36 h; 210,000 compounds, 2.8% hits; Potency, µM (top dose mostly 46.1 µM), for inactives: at the top dose activity change, positive = activation, hits mostly activators; also: % of control where 0% means no effect; nearly all actives have a fitted effect of over 55% in size
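HEK293 cells carry an SMN2 minigene-luciferase reporter in which exon 7 inclusion puts luciferase in frame. Cells were seeded at 2000 cells/well, attached for 10-12 hours, then exposed to compounds for 30-36 hours at 37C before ONE-Glo luminescence.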
uPA generation: qHTS for Inhibitors of Cell Surface uPA Generation | cell surface uPA generation assay, qHTS | Potency, µM (titrated, usually from 38.3 µM), inactives show at the highest dose activity change, negative = inhibition, hits mostly inhibitors | 330,000 compounds, 0.31% hits; active = well fitted inhibition curve with a large enough effect; inconclusive = small, poorly fitted or top-dose-only effect; inactive = no such curve, though single readings can be large or run the other way; tested in mouse RAW 264.7 cells; also: % is scaled to controls: 0 for no effect and ±100 for the full control effect; nearly all actives have a fitted effect of over 55% in size
FLuc counter: qHTS profiling assay for firefly luciferase inhibitor/activator using purifed enzyme and Km concentrations of substrates (counterscreen for miR-21 project). Luciferin 4-monooxygenase (Photinus pyralis), P08659. purified FLuc, Km substrates, luminescence inhibition. Potency, µM (highest dose often 57.5 µM), inactives show top-dose activity change, negative = inhibition, usual class: inhibitors. 360,000 compounds, 6.9% hits. AID 588342, 2011;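 also: plate controls were vehicle for no effect and reference inhibitor for full effect; nearly all actives have a fitted effect of over 55% in size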
Target sequence (P08659 whole entry, looked up): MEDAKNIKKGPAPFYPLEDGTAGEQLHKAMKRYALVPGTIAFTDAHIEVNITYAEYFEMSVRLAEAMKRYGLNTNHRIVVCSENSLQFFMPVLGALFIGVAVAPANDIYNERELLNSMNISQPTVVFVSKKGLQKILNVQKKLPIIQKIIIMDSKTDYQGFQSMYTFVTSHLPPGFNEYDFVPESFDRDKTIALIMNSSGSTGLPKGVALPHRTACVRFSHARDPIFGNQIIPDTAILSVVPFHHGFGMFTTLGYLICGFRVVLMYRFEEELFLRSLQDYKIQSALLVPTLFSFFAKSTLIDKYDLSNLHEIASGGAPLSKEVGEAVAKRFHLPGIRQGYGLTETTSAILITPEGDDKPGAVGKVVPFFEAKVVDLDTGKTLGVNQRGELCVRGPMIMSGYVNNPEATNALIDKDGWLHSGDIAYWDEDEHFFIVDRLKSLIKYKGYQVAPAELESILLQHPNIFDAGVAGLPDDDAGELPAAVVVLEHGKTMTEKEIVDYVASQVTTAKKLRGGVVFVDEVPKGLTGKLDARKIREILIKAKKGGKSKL
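Purified P. pyralis luciferase (10nM final) with 10uM D-luciferin and 10uM ATP (Km levels) in 50mM Tris acetate pH 7.5, 10mM Mg acetate, 0.01% Tween-20, 0.05% BSA; qHTS 6-point titration, ~60 µM downward; luminescence read.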
* marks the source's active call; other numbers are inactive results; ? = inconclusive; . = no result given; [ ] = another dose, or the depositor's remark. Unless noted, calls follow the shape of the dose curve; as a rule, active = well fitted curve in the direction sought with a large enough effect; inconclusive = small, poorly fitted or top-dose-only effect, or another doubt; inactive = no such curve, though single readings can be large; an effect the other way counts as inactive or inconclusive. Potency is read from the fitted curve at half-maximal effect.

SMILES | Rab9 promoter act | ELG1 genotox | NPC1 prom act | SMN2 splice enh | uPA generation | FLuc counter
O=C(Nc1ccc(CSc2ccccc2)cc1)c1ccco1 | 4µM* | 7.3µM* | 2.8µM* | . | -2% | 2.7µM*
COc1ccc(/C=C/C(=O)CCC(=O)O)cc1 | 2.8µM* | 9% | ? | . | -1% | 6.7µM*
CCOc1ccccc1N(C)C(=O)c1sc2nc3n(c(=O)c2c1C)CCCC3 | . | . | . | . | . | -12%
Cc1ccc(-c2nnc(COc3cccc(-n4cnnn4)c3)o2)cc1 | 12% | 8% | 4% | -10% | -2% | 19µM*
CCCCOC(=O)c1ccc(NC(=O)COC(=O)CN2C(=O)NC3(CCCC3)C2=O)cc1 | . | . | . | . | 0% | .
Cc1ccccc1C(=O)Nc1nc2c(C)csc2c(=O)s1 | -6% | 3% | -2% | . | 0% | 1%
O=C(Cn1ncn2nc(-c3cccs3)cc2c1=O)NCc1ccccc1Cl | . | . | . | . | . | -4%
COc1cccc(-c2nnc(N)o2)c1 | 13% | 0% | 5% | . | 4% | -17%
O=C(CSc1nncn1-c1ccccc1)Nc1ccc(F)cc1F | -2% | 0% | 0% | . | 5% | 0%
COCCN(Cc1ccc(C)c(Br)c1)S(=O)(=O)c1ccc2[nH]c(=O)ccc2c1 | . | . | . | . | . | -7%
Cc1ccc2c(c1)N=C(c1ccccc1)CC(C(Cl)Cl)=N2 | 3.2µM* | ? | ? | . | -14% | 8.5µM*
Cc1ccc2cc(-c3noc(C4CCCCC4)n3)c(=O)[nH]c2c1 | -1% | 2% | 2% | . | 4% | 0%
O=C(NCc1ccccc1)c1c[nH]c2cc3c(cc2c1=O)OCCO3 | 2.5µM* | ? | 3.2µM* | 13µM* | . | 2.4µM*
O=c1oc2ccccc2cc1-c1csc(Cc2nc(-c3ccc(Cl)cc3)cs2)n1 | -31% | 9% | -22% | -76% | 7% | 6%
CS(=O)(=O)c1ccc2nc(NC(=O)CC3CCCC3)sc2c1 | 21% | 0% | 13% | 2% | -3% | ?
NC(=O)c1ccccc1NC(=O)COc1ccc(Cl)cc1 | ? | ? | 3.2µM* | . | -71% | 17µM*
C/C(=N\Nc1nc(C)cc(-c2ccccc2)n1)c1ccccc1 | -6% | -4% | 20% | . | -5% | 2.7µM*
Cc1nc(C(=O)NCCCO)cc2c1[nH]c1ccccc12 | 5% | 10% | -1% | . | -5% | ?
CC(=O)Nc1ccc2nc(N)sc2c1 | . | . | . | . | 0% | .
COC(=O)n1c(=S)oc2cc(Cl)ccc21 | 3% | -2% | 3% | 47% | . | ?
COc1ccc(-c2cc(C(=O)N/N=C/c3cccnc3)c3ccccc3n2)cc1 | 24% | 3% | 3% | . | -11% | 1.1µM*
COc1ccccc1NS(=O)(=O)c1cccc(NC(=O)c2ccc3ccccc3n2)c1 | -2% | -13% | -1% | -17% | -3% | ?
COCC(=O)N1CCC[C@@]2(CCN(Cc3nccs3)C2)C1 | . | . | . | -4% | . | .
Cn1c(=O)cc(OCCCC(=O)Nc2ccccn2)c2ccccc21 | -7% | 21µM* | -5% | 21% | -9% | 2%
Cc1ccccc1CN1C(=O)C2(c3ccccc31)N(c1ccccc1)C(=O)CS2(=O)=O (centres undefined) | . | . | . | . | . | 6%
SMILES | Rab9 promoter act | ELG1 genotox | NPC1 prom act | SMN2 splice enh | uPA generation | FLuc counter
Cc1ccc(-c2csc(NC(=O)C3=NN(c4ccccc4)C(=O)CC3)n2)cc1 | -29% | -13% | -7% | -52% | 3% | 8.5µM*
COc1ccc(-c2nc(C)c(CCNC(=O)c3cccc(C)c3)s2)cc1OC | . | . | . | . | . | 24µM*
CCCOc1ccccc1/C=C1\SC(N2CCCCC2)=NC1=O | 23% | -10% | ? | . | -5% | 12µM*
O=C(Nc1ccc(F)cc1)Nc1ccc2c(c1)CCC2 | 2.2µM* | ? | 2.5µM* | . | -3% | ?
COc1ccc(C2=NN(S(C)(=O)=O)C(c3cn(-c4ccccc4)nc3-c3cccs3)C2)cc1 (centres undefined) | . | . | . | 20% | . | -15%
Cc1nc2sc(C(N)=O)c(N)c2c2c1CCCC2 | 10% | -18% | ? | . | 0% | 12µM*
CNC(=O)/C(C#N)=C/c1cccc(Oc2ccccc2)c1 | -3% | ? | -4% | . | 1% | 8.5µM*
CCOC(=O)N1CCN(c2nc(-c3ccc(Cl)cc3)cs2)CC1 | 7% | ? | 3% | -26% | 6% | 17µM*
O=C(Nc1ccc(Cl)cn1)c1ccc2nccnc2c1 | ? | ? | 1.6µM* | . | -12% | 12µM*
C=CCn1c(-c2csc(-c3ccc(OC)c(OC)c3)n2)n[nH]c1=S | -7% | 8% | -3% | -6% | -15% | 3%
CCCNc1ccc(-c2nc(-c3ccccn3)no2)cc1[N+](=O)[O-] | . | . | . | . | . | -1%
Oc1c(CN2CCOCC2)cc(COCc2ccccc2)c2cccnc12 | -25% | 18µM* | -18% | -105% | -5% | 1%
Cc1ccc(C2=CC(c3cccs3)n3nnnc3N2)cc1 (centres undefined) | ? | 3% | 5µM* | 15% | -1% | -26%
CCC(=O)N1C2=C(c3ccccc3[C@@H]1CC(=O)Nc1ccc3ccccc3c1)[C@@H]1C(=O)N(c3ccccc3)C(=O)[C@@H]1[C@H](C)C2 | . | . | . | -2%[9.22 µM] | . | .
O=C(C1CCN(S(=O)(=O)c2cccs2)CC1)N1CCCCC1 | ? | ? | 3.5µM* | . | 3% | 4.3µM*
O=C(CCl)Nc1cccc(-c2cnc3ccccc3n2)c1 | -34% | -38% | -5% | -2% | -13% | 12µM*
CCCCNC(=O)c1cc(Sc2ccc(OCC)cc2)nc2ccccc12 | . | . | . | . | . | 1%
O=C(CN1C(=O)COc2ccc(S(=O)(=O)N3CCOCC3)cc21)N1CCN(c2cccc(C(F)(F)F)c2)CC1 | . | . | . | 3% | . | 3%
COc1ccc(-n2ncc(C(=O)N3CCN(c4ncccn4)CC3)c2C2CCN(C(=O)OC(C)(C)C)CC2)cc1 | . | . | . | . | . | 1%
CC(C)CCNC(=O)CCCOc1cc(=O)n(C)c2ccccc12 | -1% | ? | -8% | 13µM* | -11% | 5%
C=CCNC(=O)c1ccc(-c2nc(-c3ccc(Cl)c(Cl)c3)cs2)cc1 | 1% | 2% | -4% | -7% | 3% | 1%
Cc1cccc2c1cnn2C(=O)Nc1cc(F)ccc1F | 0.28µM* | ? | ? | . | -3% | 0.67µM*
CCN(CC)CC[n+]1ccc2c(C)c3[nH]c4ccc(O)cc4c3c(C)c2c1 | . | . | . | -41%[9.22 µM] | . | .
Cc1ccc(-c2cc(C(=O)O)c3ccccc3n2)c(C)c1 | 0% | 7% | 17% | . | ? | 7.6µM*
COc1cccc(OCCSc2nc3ccccc3n2CC(=O)N2CCCCC2)c1 | . | . | . | . | . | 4%
